This is part of a sample that, as a whole, favours compounds with a hit. Of some 79,000 tested, about 15% had one in any assay. The source made the active and inactive calls. Rule as the data show it: active = growth inhibition above about 70%; inactive = the rest.
What was measured:
[1] = NCI Yeast Anticancer Drug Screen. Data for the rad52 strain (AID 147);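 also: 0% = growth of vehicle-treated control cultures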; conditions: S. cerevisiae rad52 mutant growth inhibition, hits give high values
How it was run: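 Here a repair-compromised yeast strain receives each compound; its growth is then quantified and normalised to vehicle-only controls.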

[2] = NCI Yeast Anticancer Drug Screen. Data for the wt1 strain (AID 149);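 also: 0% = growth of vehicle-treated wt1 cultures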; conditions: S. cerevisiae wt1 strain (SPY 50644) growth inhibition, hits give high values
How it was run: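 Compounds are added to wt1 yeast cultures. Growth is then measured. Inhibition is expressed relative to vehicle-treated controls.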

[3] = NCI Yeast Anticancer Drug Screen. Data for the rad50EPP+ strain (AID 151);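 also: 0% = growth of vehicle-treated control cultures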; conditions: S. cerevisiae rad50 mutant strain, hits give high values
How it was run: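 Read-out is yeast growth inhibition relative to vehicle; cells used were the rad50EPP+ strain.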

[4] = NCI Yeast Anticancer Drug Screen. Data for the mgt1 strain (AID 153); conditions: S. cerevisiae mgt1 mutant growth inhibition, hits give high values
How it was run: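 Measured: inhibition of mgt1 yeast growth by compound, normalized to vehicle-treated cultures.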

[5] = NCI Yeast Anticancer Drug Screen. Data for the rad50 strain (AID 155);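 also: 0% = growth of vehicle-only cultures of the same strain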; conditions: S. cerevisiae rad50 strain growth inhibition, hits give high values
How it was run: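 Inhibition values express reduced yeast growth in compound-treated cultures relative to vehicle-treated controls.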

[6] = NCI Yeast Anticancer Drug Screen. Data for the mec2-1 strain (AID 157); conditions: S. cerevisiae mec2-1 strain, hits give high values
How it was run: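 Using mec2-1 yeast: add compound, measure growth, express inhibition versus vehicle-treated cultures.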

[7] = NCI Yeast Anticancer Drug Screen. Data for the rad14 strain (AID 159);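 also: 0% = growth of vehicle-treated control cultures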; conditions: S. cerevisiae rad14 strain growth inhibition, hits give high values
How it was run: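 A mutant yeast strain defective in DNA damage repair is treated with compound; inhibition of its growth is scored against untreated, vehicle-exposed cultures.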

[8] = NCI Yeast Anticancer Drug Screen. Data for the sgs1 mgt1 strain (AID 161);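 also: 0% = growth of cultures given vehicle only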; conditions: S. cerevisiae sgs1 mgt1 strain, hits give high values
How it was run: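 This yeast growth screen uses a strain with defined DNA-repair lesions; compound-treated growth is compared with vehicle-treated growth.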

[9] = NCI Yeast Anticancer Drug Screen. Data for the cln2 rad14 strain (AID 165);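 also: 0% = growth equal to vehicle treated cultures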; conditions: S. cerevisiae cln2 rad14 strain, hits give high values
How it was run: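 Yeast strain cln2 rad14, bearing defects in cell cycle control and DNA repair, serves as the test system; values reflect growth inhibition compared with vehicle.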

[10] = NCI Yeast Anticancer Drug Screen. Data for the bub3 strain (AID 167); conditions: S. cerevisiae bub3 mutant strain, hits give high values
How it was run: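 Steps: expose the mutant yeast strain to compound; grow alongside vehicle-treated cultures; measure growth; express inhibition against the vehicle cultures.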

[11] = NCI Yeast Anticancer Drug Screen. Data for the mlh1 strain (AID 171);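 also: 0% = growth of vehicle-treated control cultures of the same strain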; conditions: S. cerevisiae mlh1 strain growth inhibition, hits give high values
How it was run: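 A yeast strain with a defined genetic lesion serves as the test organism. Cultures receive compound or vehicle, and growth is measured.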

[12] = NCI Yeast Anticancer Drug Screen. Data for the mlh1 rad18 strain (AID 175); conditions: S. cerevisiae mlh1 rad18 strain growth inhibition, hits give high values
How it was run: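 Steps: expose repair-defective yeast to compound; measure growth; express inhibition against vehicle-treated controls.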

[13] = NCI Yeast Anticancer Drug Screen. Data for the rad18 strain (AID 177); conditions: S. cerevisiae rad18 mutant growth inhibition, hits give high values
How it was run: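 Measured value is growth inhibition of a yeast strain bearing a DNA repair alteration, referenced to vehicle-treated cells.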

[14] = NCI Yeast Anticancer Drug Screen. Data for the CLN2oe strain (AID 163);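 also: 0% = growth of vehicle-only control cultures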; conditions: S. cerevisiae CLN2oe strain, hits give high values
How it was run: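 Whole-cell yeast growth assay. A strain engineered for altered cell-cycle control received compound, and inhibition relative to vehicle-treated cultures was recorded.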

[15] = NCI Yeast Anticancer Drug Screen. Data for the wt2 strain (AID 169);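 also: 0% = growth of vehicle-treated yeast cultures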; conditions: S. cerevisiae wt2 strain growth inhibition, hits give high values
How it was run: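 Treated yeast vs. vehicle-treated yeast: growth inhibition determined.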

[16] = at 5.0 µM (retest, dose inferred, filed as 0.5)
[17] = at 50.0 µM (retest, dose inferred, filed as 5.0)

Measured: growth inhibition

C[C@@]12CCC(=O)C=C1CC[C@H]1C2=CC[C@]2(C)C1CC[C@@]2(C)O (stereo partly drawn)
active: [1]; at 100.0 µM 91% | [2]; at 100.0 µM 91% | [4]; at 33.0 µM 86% | [4]; at 100.0 µM 96% | [5]; at 50.0 µM 74.2% | [5]; at 100.0 µM 85% | [6]; at 33.0 µM 85% | [6]; [17] 82% | [6]; at 100.0 µM 96% | [7]; at 33.0 µM 70% | [7]; at 100.0 µM 92% | [8]; [17] 78% | [8]; at 50.0 µM 77.5% | [10]; at 33.0 µM 80% | [10]; at 50.0 µM 75.5% | [10]; at 100.0 µM 96% | [11]; at 100.0 µM 90% | [13]; at 33.0 µM 76% | [13]; at 100.0 µM 92%
inactive: [1]; at 1.2 µM -12% | [1]; at 3.7 µM -3% | [1]; at 11.0 µM -4% | [1]; at 33.0 µM 69% | [2]; at 1.2 µM -13% | [2]; at 3.7 µM -26% | [2]; at 11.0 µM -23% | [2]; at 33.0 µM 54% | [3]; at 1.2 µM -1% | [3]; at 3.7 µM -6% | [3]; at 11.0 µM -8% | [3]; at 33.0 µM -12% | [3]; at 100.0 µM 1% | [4]; at 1.2 µM 12% | [4]; at 3.7 µM 19% | [4]; at 11.0 µM 38% | [5]; at 1.2 µM 1% | [5]; at 3.7 µM 7% | [5]; [16] 27% | [5]; at 11.0 µM 5% | [5]; at 33.0 µM 63% | [5]; [17] 60% | [6]; at 1.2 µM 8% | [6]; at 3.7 µM 10% | [6]; [16] 44% | [6]; at 11.0 µM 15% | [6]; at 50.0 µM 66.5% | [7]; at 1.2 µM -22% | [7]; at 3.7 µM -25% | [7]; at 11.0 µM -10% | [8]; [16] -27% | [9]; [16] 46% | [9]; [17] 30% | [9]; at 50.0 µM 56.9% | [10]; at 1.2 µM -1% | [10]; at 3.7 µM 19% | [10]; [16] -28% | [10]; at 11.0 µM 28% | [10]; [17] 54% | [11]; at 1.2 µM -27% | [11]; at 3.7 µM -11% | [11]; at 11.0 µM 4% | [11]; at 33.0 µM 63% | [12]; [16] 25% | [12]; [17] 58% | [12]; at 50.0 µM 50.5% | [13]; at 1.2 µM -2% | [13]; at 3.7 µM 0% | [13]; at 11.0 µM 10%

CCCN(CCC)c1c([N+](=O)[O-])cc(S(N)(=O)=O)cc1[N+](=O)[O-]
inactive: [1]; at 1.2 µM 8% | [1]; at 3.7 µM 25% | [1]; at 11.0 µM 28% | [1]; at 33.0 µM 60% | [1]; at 100.0 µM 23% | [2]; at 1.2 µM 10% | [2]; at 3.7 µM 6% | [2]; at 11.0 µM 18% | [2]; at 33.0 µM 19% | [2]; at 100.0 µM 7% | [3]; at 1.2 µM -23% | [3]; at 3.7 µM -33% | [3]; at 11.0 µM -31% | [3]; at 33.0 µM -23% | [3]; at 100.0 µM -22% | [5]; at 1.2 µM 14% | [5]; at 3.7 µM 12% | [5]; [16] -5% | [5]; at 11.0 µM 33% | [5]; at 33.0 µM 44% | [5]; [17] 26% | [5]; at 50.0 µM 63.4% | [5]; at 100.0 µM 15% | [6]; at 1.2 µM -7% | [6]; at 3.7 µM 0% | [6]; [16] -13% | [6]; at 11.0 µM -25% | [6]; at 33.0 µM 32% | [6]; [17] 15% | [6]; at 50.0 µM 51.8% | [6]; at 100.0 µM -2% | [7]; at 1.2 µM -11% | [7]; at 3.7 µM -18% | [7]; at 11.0 µM -24% | [7]; at 33.0 µM 29% | [7]; at 100.0 µM -2% | [8]; [16] -11% | [8]; [17] 35% | [8]; at 50.0 µM 47.7% | [14]; at 1.2 µM -11% | [14]; at 3.7 µM -3% | [14]; at 11.0 µM -4% | [14]; at 33.0 µM 30% | [14]; at 100.0 µM 2% | [9]; [16] 2% | [10]; at 1.2 µM -13% | [10]; at 3.7 µM -22% | [10]; [16] 4% | [10]; at 11.0 µM -17% | [10]; at 33.0 µM 32% | [10]; at 100.0 µM -9% | [15]; at 1.2 µM -6% | [15]; at 3.7 µM -2% | [15]; at 11.0 µM -7% | [15]; at 33.0 µM 3% | [15]; at 100.0 µM -2%
active: [9]; [17] 73% | [9]; at 50.0 µM 85.3% | [10]; [17] 80% | [10]; at 50.0 µM 89.5%

— PubChem BioAssay (NCI)
